About 83,000 compounds went through this panel and 20% of them were active in at least one assay; those are over-represented in the sample as a whole.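 96-well plates, one dose, 48 hours. Percent growth reported; active if below 10.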 Values without a mark were called inactive. Active and inactive are the calls of the source.
test system: HL-60(TB) leukemia; assay: NCI-60 one-dose screen, 48 h (100 = growth as untreated, 0 = no growth, -100 = all killed); conditions: 10 µM unless noted

Row | Compound | growth
1 | C[C@@H]1CC[C@@H]2[C@@H]1[C@H](OC(=O)/C=C/c1ccccc1)[C@]1(CCCOCCOCCOCCOC(=O)CCCC[C@@H]3SC[C@@H]4NC(=O)N[C@@H]43)C[C@@H](OC(=O)CO)[C@@]2(C)O1 | 98.1%
2 | COc1ccc(-c2c(N)n[nH]c2-c2ccc(Cl)cc2O)cc1OC | 91.9%
3 | Cc1cccc(CC(=O)c2ccccc2)n1 | 86.9%
4 | Cc1nc2ccc(C(=O)NCc3cc(C(=O)O)c(C)o3)cc2nc1C | 103%
5 | CC(C)Cn1cnc2c(=O)[nH]c(N)nc21 | 63.8%
6 | COc1ccncc1S(=O)(=O)NC(=O)Nc1ccc(Cl)c(Cl)c1 | 84.8%
7 | CSc1nc(NCc2ccccc2)c(C#N)c(-c2cccc([N+](=O)[O-])c2)n1 | 107%
8 | O=C1COc2ccccc2C(=O)N1CCCCNc1ccccc1 | -36.5% (active)
9 | COc1ccc(OC)c([N+](=O)[O-])c1C(=O)CNC(C)=O | 104%
10 | COc1ccc2nc3cc(Cl)ccc3c(Nc3ccc(N(C)C)cc3)c2c1 | 90%
11 | CC(=O)c1ccc(NCn2nc(-c3ccc(Cl)cc3)oc2=S)cc1 | 88.9%
12 | NC(=O)CC(NC(=O)COc1ccc(Cl)cc1Cl)C(=O)O (stereo not given) | 109%
13 | NCCCNc1nc2ccc(Cl)cc2c2c(=O)c3cc(F)ccc3sc12 | 34.9%
14 | COc1cc(Br)c(OC)cc1Br | 109%
15 | NS(=O)(=O)c1cnccc1Sc1ccncc1S(N)(=O)=O | 82.5%
16 | COc1cc(/C=C/CO)cc(OC)c1O[C@@H]1O[C@H](CO)[C@@H](O)[C@H](O)[C@H]1O | 85.9%
17 | O=C1Nc2ccccc2C2c3cccn3-c3ccccc3N12 (stereo not given) | 86.1%
18 | COc1cc(/C=C/C(=O)c2cccc(-n3cc(-c4ccc(Cl)cc4)[nH]c3=O)c2)ccc1O | -19.9% (active)
19 | COc1ccc(Cl)cc1Nc1nc(C(F)(F)F)ccc1C(=O)N/N=C/c1ccc(N(C)C)cc1 | 85.4%
20 | COc1ccc(N=C(c2ccccc2)C2C(=O)c3ccccc3C2=O)cc1 | 61.3%

Row | Compound | growth
21 | S=C1N(c2ccccc2)CN(C2CCCCC2)CN1c1ccccc1 | 96.1%
22 | COc1ccc(-c2cc(C#N)c(NNC(C)=O)[nH]2)cc1 | 11.4%
23 | CC(=O)OC[C@H](O)[C@@]1(O)CC[C@H]2[C@@H]3CCC4=CC(=O)CC[C@]4(C)[C@H]3[C@@H](O)C[C@@]21C | 101%
24 | O=C([O][Sn]([O]C(=O)c1ccccn1)([c]1ccccc1)[c]1ccccc1)c1ccccn1 | 68.5%
25 | O=C(O)C(c1ccccc1)C(O)c1ccccc1 (stereo not given) | 97.8%
26 | CCCC(O)Cn1ncc(C(=O)OCC)c1NC(=O)NCc1cccc(F)c1 (stereo not given) | 59.2%
27 | Cc1nc(NC(=O)COc2ccc(/C=C3\Cc4ccc(Cl)cc4C3=O)cc2)sc1C | 86.5%
28 | N[C@@H]1CCN(C(=O)c2cc3cc(Cl)c(F)c(F)c3[nH]2)C1 | 97.7%
29 | CCOC(=O)c1c(C)nc2c(c1N)/C(=C/c1ccc(OC)cc1)C(=O)N2Cc1ccc(F)cc1 | 4.72% (active)
30 | C[C@@H](Oc1cc(-c2cnn(C3CC4(CCCNC4)C3)c2)cnc1N)c1c(Cl)ccc(F)c1Cl (stereo not given in full) | -41% (active)
31 | CN1CCN(CC(=O)N(C)c2ccc(N=C(c3ccccc3)c3c(O)[nH]c4ccc([N+](=O)[O-])cc34)cc2)CC1 | 53.5%
32 | CCCCCCCCCCCCCCCCCC1OCC(COC(=O)O[C@]2(CC)C(=O)OCc3c2cc2n(c3=O)Cc3cc4ccccc4nc3-2)O1 (stereo not given in full) | 102%
33 | Brc1ccc(Nc2nc3ccccc3nc2Nc2ccc(Br)cc2)cc1 | -12.3% (active)
34 | Cn1cc(-c2csc(-c3cn(C)c4ccc(F)cc34)n2)c2cnccc21 | -44.8% (active)
35 | CCn1cc(Cc2cc(C(=O)Nc3cc4cc(OC)c(OC)cc4c(C)n3)ccc2Cl)cn1 | 13.9%
36 | CCC(CC)(N(CC(=O)O)CC(=O)O)C(CC)(CC)N(CC(=O)O)CC(=O)O | 79.1%
37 | COc1ncc2cc1NS(=O)(=O)c1cccc(c1)C(=O)NCC1=CC=C(S1)c1ncnc3c1SC2=C3C | -10.8% (active)
38 | COc1ccccc1N=Nc1c(O)ccc2cc(S(=O)(=O)O)ccc12 | 106%
39 | N#Cc1c(-c2ccc(Cl)cc2)nc(NN=Cc2ccc[nH]2)nc1N1CCOCC1 | 2.28% (active)
40 | CC[C@@H]1NC(=O)[C@H]([C@H](O)[C@H](C)C/C=C/c2ccc(CN3C(=O)CCCC3=O)cc2)N(C)C(=O)[C@H](C(C)C)N(C)C(=O)[C@H](CC(C)C)N(C)C(=O)[C@H](CC(C)C)N(C)C(=O)[C@@H](C)NC(=O)[C@H](C)NC(=O)[C@H](CC(C)C)N(C)C(=O)[C@H](C(C)C)NC(=O)[C@H](CC(C)C)N(C)C(=O)CN(C)C1=O | 61.3%

Reference: PubChem BioAssay (NCI)
